Experimental data: PubChem BioAssay
For some of these results: Entries with a potency or affinity are not part of this list. Calls of active or inactive are those of the source. Unless noted, how the calls were made is not given here.

Columns and labels:
[1] = antimalarial activity against Dd2 strain (AID 2302;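 active means growth inhibition above 50% at the single 2 µM test dose, taken to imply half-maximal potency below 2 µM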;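 further: 0% = DMSO untreated growth and 100% = chloroquine plus artemisinin killed control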); details: P. falciparum Dd2 in RBCs, LDH growth readout, 72 h; at 2 µM; stronger effect = higher value
[2] = human hepatoma cell viability loss – ATP luminescence, cytotoxicity control for P. falciparum antimalarial project, primary screen (AID 2303;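 active means inhibition above 50%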;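 further: 0% = DMSO wells and 100% = digitonin-killed cells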); details: HepG2 viability, 24-48 h, at 10 µM, stronger effect = higher value
[3] = target: L-lactate dehydrogenase (Plasmodium falciparum (isolate CDC / Honduras)) (UniProt Q27743); assay: PfLDH activity inhibition – cell lysate, 3D7 strain, counter-screen for P. falciparum growth inhibition project (AID 2304);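 further: 0% = vehicle and 100% = reference inhibitor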; details: P. falciparum 3D7 crude extract, LDH APAD/NBT absorbance; at 2 µM; stronger effect = higher value
[4] = inhibition of 3D7 malaria parasite growth – strain 3D7 (AID 2306);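 further: 0% = DMSO wells and 100% = chloroquine plus artemisinin control wells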; details: P. falciparum 3D7 erythrocytic growth, LDH absorbance, 72 h; at 2 µM; stronger effect = higher value
[5] = target: Calcium-dependent protein kinase 1 (Plasmodium falciparum (isolate 3D7)) (UniProt P62344); assay: PfCDPK1 kinase inhibitors, biochemical, TCAMS library (AID 1159585; cut-off not given, nearly all actives have IC50 up to about 0.98 µM;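 further: inhibitors leave more ATP so luminescence rises with inhibition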); details: recombinant PfCDPK1, Kinase-Glo ATP depletion luminescence
[6] = target: Plasmodium falciparum protein kinase 6 (PK6, PF3D7_1337100) (UniProt Q8IDW1); assay: PfPK6 kinase inhibitors, biochemical, TCAMS library (AID 1159586); details: recombinant PfPK6, Kinase-Glo ATP depletion luminescence
[7] = target: Protein kinase 7 (PK7), Plasmodium falciparum 3D7 (PF3D7_0213400) (UniProt Q7YTF7); assay: inhibition of Plasmodium PK7 catalytic activity – biochemical, TCAMS antimalarial set, Kinase-Glo luminescence (AID 1159587); details: recombinant PfPK7, Kinase-Glo ATP depletion luminescence
[8] = target: Calcium-dependent protein kinase 4 (Plasmodium falciparum (isolate 3D7)) (UniProt Q8IBS5); assay: PfCDPK4 kinase inhibitors, biochemical, TCAMS library (AID 1159588; cut-off not given, nearly all actives have IC50 up to about 0.91 µM); details: recombinant PfCDPK4, Kinase-Glo ATP depletion luminescence
Calcium-dependent protein kinase 4 (Plasmodium falciparum (isolate 3D7)), sequence (Q8IBS5 whole entry, looked up): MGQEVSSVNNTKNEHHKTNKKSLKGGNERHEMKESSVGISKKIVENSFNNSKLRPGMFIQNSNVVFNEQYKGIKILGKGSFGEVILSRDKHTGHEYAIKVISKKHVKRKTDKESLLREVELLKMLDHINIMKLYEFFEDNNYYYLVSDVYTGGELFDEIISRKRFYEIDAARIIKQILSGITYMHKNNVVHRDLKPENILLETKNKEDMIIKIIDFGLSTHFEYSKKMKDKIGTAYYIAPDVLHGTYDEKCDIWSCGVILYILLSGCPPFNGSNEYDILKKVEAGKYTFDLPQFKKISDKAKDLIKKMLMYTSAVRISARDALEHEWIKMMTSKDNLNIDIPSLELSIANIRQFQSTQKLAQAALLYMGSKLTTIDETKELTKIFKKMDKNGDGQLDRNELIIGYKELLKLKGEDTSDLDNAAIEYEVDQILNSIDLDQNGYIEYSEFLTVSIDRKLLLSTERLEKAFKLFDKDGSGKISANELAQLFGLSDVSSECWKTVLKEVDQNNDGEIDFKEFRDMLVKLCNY

Plasmodium falciparum protein kinase 6 (PK6, PF3D7_1337100), sequence (Q8IDW1 1-305): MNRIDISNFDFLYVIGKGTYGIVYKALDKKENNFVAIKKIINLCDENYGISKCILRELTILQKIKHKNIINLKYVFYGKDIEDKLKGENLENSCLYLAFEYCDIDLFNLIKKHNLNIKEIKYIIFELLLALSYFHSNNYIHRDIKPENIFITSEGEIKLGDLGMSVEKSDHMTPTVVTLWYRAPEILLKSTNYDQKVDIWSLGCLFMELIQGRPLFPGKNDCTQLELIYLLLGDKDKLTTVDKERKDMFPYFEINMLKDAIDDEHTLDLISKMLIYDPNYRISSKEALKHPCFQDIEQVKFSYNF
Calcium-dependent protein kinase 1 (Plasmodium falciparum (isolate 3D7)), sequence (P62344 whole entry, looked up): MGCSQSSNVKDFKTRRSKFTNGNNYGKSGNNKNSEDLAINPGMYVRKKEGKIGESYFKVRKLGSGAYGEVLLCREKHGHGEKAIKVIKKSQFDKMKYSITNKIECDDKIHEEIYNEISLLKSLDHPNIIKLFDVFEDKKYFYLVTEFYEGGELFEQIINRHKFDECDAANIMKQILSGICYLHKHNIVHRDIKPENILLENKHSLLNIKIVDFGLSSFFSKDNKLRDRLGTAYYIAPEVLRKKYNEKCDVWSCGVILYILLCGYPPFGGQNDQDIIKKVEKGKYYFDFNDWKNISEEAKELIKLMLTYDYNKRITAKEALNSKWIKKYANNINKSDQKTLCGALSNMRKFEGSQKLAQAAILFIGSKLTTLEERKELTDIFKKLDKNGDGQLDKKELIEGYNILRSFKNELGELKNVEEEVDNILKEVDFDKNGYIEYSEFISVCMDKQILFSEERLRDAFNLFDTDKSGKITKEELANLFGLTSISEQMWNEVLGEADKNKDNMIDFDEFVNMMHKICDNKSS
Protein kinase 7 (PK7), Plasmodium falciparum 3D7 (PF3D7_0213400), sequence (Q7YTF7 1-343): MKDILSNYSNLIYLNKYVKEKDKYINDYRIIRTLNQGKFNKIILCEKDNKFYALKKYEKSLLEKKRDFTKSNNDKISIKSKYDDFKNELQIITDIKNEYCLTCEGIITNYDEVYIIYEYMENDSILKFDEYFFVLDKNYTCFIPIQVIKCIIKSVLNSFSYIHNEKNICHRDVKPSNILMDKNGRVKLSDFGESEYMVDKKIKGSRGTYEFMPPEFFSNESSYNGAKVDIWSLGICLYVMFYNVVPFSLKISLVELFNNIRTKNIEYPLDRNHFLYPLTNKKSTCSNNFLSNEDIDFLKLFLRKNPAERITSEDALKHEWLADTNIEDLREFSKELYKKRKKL
L-lactate dehydrogenase (Plasmodium falciparum (isolate CDC / Honduras)), sequence (Q27743 whole entry, looked up): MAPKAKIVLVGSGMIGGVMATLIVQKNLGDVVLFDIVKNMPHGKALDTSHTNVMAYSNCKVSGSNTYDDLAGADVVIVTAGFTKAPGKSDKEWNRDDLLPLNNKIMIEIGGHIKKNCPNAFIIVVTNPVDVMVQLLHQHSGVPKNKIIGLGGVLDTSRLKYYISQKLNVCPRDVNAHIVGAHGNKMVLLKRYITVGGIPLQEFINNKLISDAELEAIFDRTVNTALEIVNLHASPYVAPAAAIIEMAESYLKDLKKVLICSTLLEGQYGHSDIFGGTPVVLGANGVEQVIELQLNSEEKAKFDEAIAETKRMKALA

CCOC(=O)CN1Cc2cc(NCc3ccc4ccc5nc(C)[nH]c(=O)c5c4c3)ccc2C1=O
inactive: inhibition [2] 40% | inhibition [3] 1% | outcome [5] | outcome [6] | outcome [7] | outcome [8]
active: growth inhibition [1] 91% | growth inhibition [4] 84%

CC[C@H](NC(=O)c1c(CN2CCC(N3CCCCC3)CC2)c(-c2ccccc2)nc2cc(O)ccc12)c1ccccc1
inactive: growth inhibition [1] 13% | inhibition [2] 15% | inhibition [3] 2% | outcome [5] | outcome [6] | outcome [7] | outcome [8]
active: growth inhibition [4] 94%

COc1cccc(Nc2nc(C)cc(NC3CCN(Cc4ccccc4)CC3)n2)c1
inactive: growth inhibition [1] 46% | inhibition [2] 15% | inhibition [3] 8% | outcome [5] | outcome [6] | outcome [7] | outcome [8]
active: growth inhibition [4] 102%

Cc1[nH]c(C)c(-c2ccc(Br)cc2)c(=O)c1Br
active: growth inhibition [1] 95% | growth inhibition [4] 98%
inactive: inhibition [2] 9% | inhibition [3] 6% | outcome [5] | outcome [6] | outcome [7] | outcome [8]

CC[C@H](C)CNC(=O)c1cncc(-c2cccc(CNC3Cc4ccccc4C3)c2)c1
active: growth inhibition [1] 76% | growth inhibition [4] 101%
inactive: inhibition [2] 5% | inhibition [3] 0% | outcome [5] | outcome [6] | outcome [7] | outcome [8]

Cc1ccc(-c2nnc(-c3ccc(C(=O)NC4CCN(Cc5ccc(C#N)cc5)CC4)cc3)o2)cc1Br
inactive: growth inhibition [1] 7% | inhibition [2] 41% | inhibition [3] -5% | outcome [5] | outcome [6] | outcome [7] | outcome [8]
active: growth inhibition [4] 91%

COc1ccc(C[C@@H](N)C(=O)N[C@H]2[C@@H](O)[C@H](n3cnc4c(N(C)C)ncnc43)O[C@@H]2CO)cc1
inactive: inhibition [3] 0% | outcome [5] | outcome [6] | outcome [7] | outcome [8]
active: growth inhibition [1] 100% | inhibition [2] 99% | growth inhibition [4] 101%

CCCN(CCCCCCNCCc1ccc(Cl)cc1)CCc1ccc(O)c(O)c1
active: growth inhibition [4] 91%
inactive: growth inhibition [1] 11% | inhibition [2] 26% | inhibition [3] -3% | outcome [5] | outcome [6] | outcome [7] | outcome [8]

Cc1nnsc1C(=O)Nc1cccc(-c2ccc(-c3nc4ccccc4[nH]3)s2)c1
inactive: growth inhibition [1] 13% | inhibition [3] -3% | outcome [5] | outcome [6] | outcome [7] | outcome [8]
active: inhibition [2] 55% | growth inhibition [4] 89%

Cc1cc(C2CCN(CCCCNC(=O)c3ccc(-c4ccc(C(F)(F)F)cc4)cc3)CC2)c(C)cc1OCCOC1CCCCO1 (stereo not drawn)
inactive: growth inhibition [1] 5% | inhibition [2] 30% | inhibition [3] -7% | outcome [5] | outcome [6] | outcome [7] | outcome [8]
active: growth inhibition [4] 95%

COc1ccc2nccc([C@@H](O)CN3CCC(NCc4ccc5c(c4)N(C)C(=O)CO5)CC3)c2c1
inactive: inhibition [2] -3% | inhibition [3] 6% | outcome [5] | outcome [6] | outcome [7] | outcome [8]
active: growth inhibition [1] 95% | growth inhibition [4] 101%

NS(=O)(=O)c1cccc(-c2ccc3c(=O)[nH]cnc3c2)c1
active: growth inhibition [1] 100% | growth inhibition [4] 99%
inactive: inhibition [2] 6% | inhibition [3] 4% | outcome [5] | outcome [6] | outcome [7] | outcome [8]

O=C(Nc1cccc(CN2CCCN(Cc3ccc4c(c3)OCO4)CC2)c1)c1ccc(-c2ccccc2)cc1
active: growth inhibition [4] 90%
inactive: growth inhibition [1] 19% | inhibition [2] 48% | inhibition [3] -10% | outcome [5] | outcome [6] | outcome [7] | outcome [8]

CN1CCN(c2ccnc3ccc(NC(=O)N(C)c4ccc(Cl)c(Cl)c4)cc23)CC1
active: growth inhibition [1] 85% | growth inhibition [4] 100%
inactive: inhibition [2] 5% | inhibition [3] -3% | outcome [5] | outcome [6] | outcome [7] | outcome [8]

CCOc1cc(C(=O)NC2CC(C)(C)N(C)C(C)(C)C2)ccc1-c1nc2cc(Cl)c(Cl)cc2[nH]1
inactive: growth inhibition [1] 49% | inhibition [3] 4% | outcome [5] | outcome [6] | outcome [7] | outcome [8]
active: inhibition [2] 64% | growth inhibition [4] 101%

CCc1cccc(-n2nc(OCC(=O)NC3CCCC3)c3cccnc32)c1
active: growth inhibition [4] 94%
inactive: growth inhibition [1] 13% | inhibition [2] 2% | inhibition [3] -4% | outcome [5] | outcome [6] | outcome [7] | outcome [8]

COc1ccc(NC(=O)[C@H](Cc2ccccc2)Nc2nc(NCCN3CCCC3)ncc2C)cc1
inactive: growth inhibition [1] 9% | inhibition [2] 26% | inhibition [3] 1% | outcome [5] | outcome [6] | outcome [7] | outcome [8]
active: growth inhibition [4] 89%

COc1ccc(-c2cncc3ccc(C(=O)NCc4ccncc4)nc23)cc1
active: growth inhibition [1] 98% | growth inhibition [4] 100%
inactive: inhibition [2] 25% | inhibition [3] 0% | outcome [5] | outcome [6] | outcome [7] | outcome [8]

CCOC(=O)c1ccc(NC(=O)Nc2cccc(-c3ccc(-c4nc5ccc(C(F)(F)F)cc5[nH]4)cc3)c2)cc1
inactive: inhibition [3] -4% | outcome [5] | outcome [6] | outcome [7] | outcome [8]
active: growth inhibition [1] 99% | inhibition [2] 62% | growth inhibition [4] 101%

Cc1c(-c2cccc(C(C)(C)NCCCN3CCCCC3)c2)cnc(N)c1C
active: growth inhibition [4] 95%
inactive: growth inhibition [1] 2% | inhibition [2] 5% | inhibition [3] -1% | outcome [5] | outcome [6] | outcome [7] | outcome [8]

Cc1cnc(C(=O)Nc2cccc(-c3ccc(-c4nc5ccc(C(F)(F)F)cc5[nH]4)s3)c2)cn1
inactive: growth inhibition [1] 14% | inhibition [2] 35% | inhibition [3] -7% | outcome [5] | outcome [6] | outcome [7] | outcome [8]
active: growth inhibition [4] 86%

COc1cc2cc(C(=O)Nc3ccccc3)c(N)nc2cc1OC
inactive: growth inhibition [1] -2% | inhibition [2] 0% | inhibition [3] -1% | outcome [5] | outcome [6] | outcome [7] | outcome [8]
active: growth inhibition [4] 90%

O=[N+]([O-])c1cccc(CNC2CCN(Cc3ccc4ccccc4c3)CC2)c1
inactive: growth inhibition [1] 22% | inhibition [2] 12% | inhibition [3] -3% | outcome [5] | outcome [6] | outcome [7] | outcome [8]
active: growth inhibition [4] 100%

CC(C)CNCc1ccc(-c2ccc(CN(C(=O)NCCc3ccccc3)C3CCN(Cc4ccccc4)CC3)cc2)cc1
inactive: inhibition [2] 37% | inhibition [3] -3% | outcome [5] | outcome [6] | outcome [7] | outcome [8]
active: growth inhibition [1] 62% | growth inhibition [4] 98%

COc1ccc(F)cc1-c1cccc(CNC2CCN(CC3Cn4c(=O)ccc5ccc(F)c3c54)CC2)c1 (stereo not drawn)
inactive: growth inhibition [1] 27% | inhibition [2] 46% | inhibition [3] 1% | outcome [5] | outcome [6] | outcome [7] | outcome [8]
active: growth inhibition [4] 100%

CCOC(=O)c1cn(CC)c2cc(F)c(OC3C[C@@H]4CC[C@@]3(C)C4(C)C)cc2c1=O (stereo partly drawn)
inactive: inhibition [2] -7% | inhibition [3] -1% | outcome [5] | outcome [6] | outcome [7] | outcome [8]
active: growth inhibition [1] 70% | growth inhibition [4] 91%

Fc1cccc(COc2ccc(Nc3ncnc4ccc(C#C[C@H]5CCCN5)cc34)cc2Cl)c1
inactive: growth inhibition [1] 26% | inhibition [2] 7% | inhibition [3] -2% | outcome [5] | outcome [6] | outcome [7] | outcome [8]
active: growth inhibition [4] 91%

O=C(Nc1cccc(-c2cccc(-c3nc4ccccc4[nH]3)c2)c1)c1ccncc1
inactive: growth inhibition [1] 38% | inhibition [2] 27% | inhibition [3] -4% | outcome [5] | outcome [6] | outcome [7] | outcome [8]
active: growth inhibition [4] 99%

Cc1onc(-c2c(F)cccc2Cl)c1C(=O)Nc1ccccc1I
active: growth inhibition [1] 52% | growth inhibition [4] 99%
inactive: inhibition [2] -8% | inhibition [3] -4% | outcome [5] | outcome [6] | outcome [7] | outcome [8]

O=C(/C=C/c1ccc(F)cc1)NC1CCC(CCN2CCc3ccc(-n4cccn4)cc3CC2)CC1 (stereo not drawn)
active: growth inhibition [4] 89%
inactive: growth inhibition [1] 16% | inhibition [2] 23% | inhibition [3] 3% | outcome [5] | outcome [6] | outcome [7] | outcome [8]

CC1(C)C(N(O)C(=O)Nc2ccc(Cl)c(Cl)c2)N(c2ccc(Cl)c(Cl)c2)C(=O)N1CCc1ccccc1 (stereo not drawn)
inactive: inhibition [2] 10% | inhibition [3] -1% | outcome [5] | outcome [6] | outcome [7] | outcome [8]
active: growth inhibition [1] 93% | growth inhibition [4] 91%

O=C(Nc1cccc(-c2ccc(CN3CCC(O)CC3)cc2)c1)c1cccc(Cl)c1
inactive: growth inhibition [1] 2% | inhibition [2] 11% | inhibition [3] -11% | outcome [5] | outcome [6] | outcome [7] | outcome [8]
active: growth inhibition [4] 96%

Oc1cc(Nc2ccnc3ccc(I)cc23)c(F)cc1Cl
inactive: growth inhibition [1] 13% | inhibition [2] 20% | inhibition [3] 0% | outcome [5] | outcome [6] | outcome [7] | outcome [8]
active: growth inhibition [4] 95%

CCC1(c2ccccc2)N=C(N)N(CCCc2ccccc2)C1=O (stereo not drawn)
inactive: inhibition [2] 17% | inhibition [3] 1% | outcome [5] | outcome [6] | outcome [7] | outcome [8]
active: growth inhibition [1] 96% | growth inhibition [4] 90%

O=C(NCC1CCN(Cc2ccc3c(c2)OCCO3)C1)c1cc(-c2ccccc2F)cs1 (stereo not drawn)
active: growth inhibition [4] 95%
inactive: growth inhibition [1] -1% | inhibition [2] 18% | inhibition [3] 4% | outcome [5] | outcome [6] | outcome [7] | outcome [8]

Fc1ccc([C@H]2N=C(SCCSC3=N[C@H](c4ccc(F)cc4)[C@H](c4ccc(F)cc4)N3)N[C@H]2c2ccc(F)cc2)cc1
active: growth inhibition [1] 69% | growth inhibition [4] 99%
inactive: inhibition [2] 18% | inhibition [3] -5% | outcome [5] | outcome [6] | outcome [7] | outcome [8]

CC(C)(C)c1cc(C(=O)N2CCC(c3ccccn3)CC2)n(Cc2ccccc2)n1
active: growth inhibition [1] 90% | growth inhibition [4] 96%
inactive: inhibition [2] 3% | inhibition [3] -3% | outcome [5] | outcome [6] | outcome [7] | outcome [8]

Fc1ccc2nc(-c3cccc(-c4cccc(CNCCc5ccncc5)c4)c3)[nH]c2c1
inactive: inhibition [2] 22% | inhibition [3] 2% | outcome [5] | outcome [6] | outcome [7] | outcome [8]
active: growth inhibition [1] 88% | growth inhibition [4] 100%

O=C(NCc1ccc(Cl)c(Cl)c1)c1ccc(C2CCN(Cc3ccc4nc[nH]c4c3)CC2)cc1
active: growth inhibition [4] 100%
inactive: growth inhibition [1] 31% | inhibition [2] 1% | inhibition [3] -1% | outcome [5] | outcome [6] | outcome [7] | outcome [8]

CC(=O)Nc1ccc([N+](=O)[O-])c2c(Br)cccc12
active: growth inhibition [4] 100%
inactive: growth inhibition [1] -1% | inhibition [2] -3% | inhibition [3] -4% | outcome [5] | outcome [6] | outcome [7] | outcome [8]

COc1cccc(CN2CCN(C(c3ccccc3)c3ccccc3)CC2)c1O
inactive: inhibition [2] 6% | inhibition [3] 2% | outcome [5] | outcome [6] | outcome [7] | outcome [8]
active: growth inhibition [1] 98% | growth inhibition [4] 99%
